# Source: PubChem (several laboratories)
# MPTP inh – blocks calcium-induced mitochondrial swelling. isolated mouse mitochondria, Ca2+ swelling absorbance, 30 min. inhibition, % at 10 µM. 360,000 compounds, 1.4% hits;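 active = inhibition of 50% or more, scaled per plate between neutral and stimulator controls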;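 note: 0% = DMSO wells given calcium and 100% = 1 mM EGTA wells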
# Calb FLC – C. albicans growth modulation with fluconazole; C. albicans CaCi-2 (fluconazole-resistant clinical isolate) + fluconazole, Alamar Blue growth, 48 h; 300,000 compounds, 0.57% hits; AID 1979; growth inhibition, % (concentration not given with the values);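 active = growth inhibition above about 58% in most replicates, limit read from the data, passing the limit was not always enough; inconclusive = exactly half the replicates above a set limit; inactive = most replicates below a set limit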;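 note: all wells also contain fluconazole at 8 µg/ml as a sub-toxic cotreatment; 0% = median of DMSO wells and 100% = median of geldanamycin control wells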
# Mdm2-MdmX inh – human Mdm2/MdmX binding inhibition; SaOS-2 split-luciferase Mdm2/MdmX complementation, luminescence; 330,000 compounds, 3% hits; O15151+Q00987; inhibition, % at 8 µM;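 active = inhibition of at least 50% at 8 µM in the primary screen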
# Target sequence (O15151 whole entry, looked up): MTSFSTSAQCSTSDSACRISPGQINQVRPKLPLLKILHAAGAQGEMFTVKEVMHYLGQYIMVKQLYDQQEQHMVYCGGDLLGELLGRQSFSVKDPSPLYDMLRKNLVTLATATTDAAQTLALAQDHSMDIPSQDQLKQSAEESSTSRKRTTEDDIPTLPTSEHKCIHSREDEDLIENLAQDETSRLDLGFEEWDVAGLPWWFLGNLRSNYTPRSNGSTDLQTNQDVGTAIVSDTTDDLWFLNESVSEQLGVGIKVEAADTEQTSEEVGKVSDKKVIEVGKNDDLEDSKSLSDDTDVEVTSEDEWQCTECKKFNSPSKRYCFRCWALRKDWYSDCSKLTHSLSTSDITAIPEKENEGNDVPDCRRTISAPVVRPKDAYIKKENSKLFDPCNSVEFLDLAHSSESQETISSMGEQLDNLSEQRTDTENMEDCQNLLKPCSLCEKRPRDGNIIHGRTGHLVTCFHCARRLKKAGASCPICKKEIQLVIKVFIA
# Target sequence (Q00987 whole entry, looked up): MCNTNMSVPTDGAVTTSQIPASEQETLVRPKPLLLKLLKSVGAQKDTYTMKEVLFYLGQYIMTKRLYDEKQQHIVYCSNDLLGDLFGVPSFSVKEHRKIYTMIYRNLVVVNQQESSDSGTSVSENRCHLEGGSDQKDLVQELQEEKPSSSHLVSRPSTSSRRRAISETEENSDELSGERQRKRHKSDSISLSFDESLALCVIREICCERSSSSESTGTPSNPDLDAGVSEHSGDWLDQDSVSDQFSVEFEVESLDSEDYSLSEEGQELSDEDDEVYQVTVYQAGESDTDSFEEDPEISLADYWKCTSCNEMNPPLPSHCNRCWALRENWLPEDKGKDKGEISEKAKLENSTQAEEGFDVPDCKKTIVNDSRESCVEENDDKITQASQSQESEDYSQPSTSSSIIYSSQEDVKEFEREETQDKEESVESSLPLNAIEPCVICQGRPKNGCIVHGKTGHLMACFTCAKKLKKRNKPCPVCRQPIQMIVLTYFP
# Beta cell apopt – beta cell apoptosis inhibition; INS-1E cytokine-induced death, ATP luminescence, 48 h; percent of positive-control rescue, neutral wells zero; 300,000 compounds, 0.8% hits; AID 435005; protection from apoptosis, % (test concentration not listed);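 active = Every replicate reaches about 75%, or at least half do and their mean reaches it too, limit read from the data; inconclusive = At least half of replicates reach the limit but their mean does not; inactive = Under half of replicates reach the limit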;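 note: 0% = cytokine-treated negative control wells and 100% = positive control rescue; higher means more ATP so stronger rescue from cytokine killing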
# CSC inhib – cancer stem cell inhibition. cancer stem cell-like cells viability, luminescence. 300,000 compounds, 1.1% hits. inhibition, % at 7.5 µM. AID 2717; in the data active = inhibition above about 75%; inconclusive = no clear call, values can overlap the other calls; tested in HMLE shEcad cells
# Mdm2-MdmX conf – human Mdm2/MdmX binding inhibition, confirmed. shares compounds with Mdm2-MdmX inh. luminescent assay. inhibition, % at 8 µM. 10,000 compounds, 55% hits. AID 489028; in the data active = inhibition above about 40%
# Full FLuc ctr – full-length luciferase inhibition in Mdm2/MdmX counter-screen; AID 504607; 6,200 compounds, 77% hits; inhibition, % at 8 µM; shares compounds with Mdm2-MdmX inh; SaOS-2 full-length luciferase counterscreen, luminescence;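 active = mean inhibition at 8 µM reaching about 37%, which flags the compound as non-specific, limit read from the data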;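 note: p53-null SaOS-2 cells with luciferase driven by a doxycycline-inducible promoter; compound on cells about two nights before reading with doxycycline added after day one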
# Active calls of the source: *; ? = inconclusive; / = no result shown. In the library only some 4.8% were active in any assay of this set; here they are far more common.
SMILES,MPTP inh,Calb FLC,Mdm2-MdmX inh,Beta cell apopt,CSC inhib,Mdm2-MdmX conf,others
CCC/C(C#Cc1ccc(N(C)C)cc1)=C1/c2ccccc2C(=O)N1c1ccccc1,1.0,/,50.6*,47.5,42.3,7.8,
COc1ccc(NS(=O)(=O)c2cc([N+](=O)[O-])ccc2N/N=C\c2c(C)[nH]c3ccccc23)cc1,2.0,1.9,76.7*,16.2,-0.9,6.2,
COc1ccc(-c2nc3c(-c4ccc(F)cc4)cnn3cc2C)cc1F,-0.1,6.1,8.5,2.2,6.9,/,
Cc1nc(N2CCN(C)CC2)c2c(C)c(C(=O)Nc3ccc(C)c(F)c3)sc2n1,-1.6,-6.6,50.2*,-11.4,9.5,33.5,
COc1ccc(OC)c(NC(=O)C2CCC(CNc3c(N4CCC(C)CC4)c(=O)c3=O)CC2)c1 (stereo not drawn),0.2,0.0,51.7*,/,-14.3,29.2,
O=C(NN=Cc1c(F)c(F)c(F)c(F)c1F)c1ccc(NS(=O)(=O)c2cccs2)cc1,-0.7,/,53.0*,-6.5,14.8,-16.4,
O=C(COC(=O)CCC(=O)c1ccc(F)cc1)Nc1ccc2[nH]c(=O)[nH]c2c1,0.1,-5.4,11.2,-11.1,-6.6,/,
COc1cc(C(O)c2nc(-c3cccc(F)c3)cs2)ccc1F (stereo not drawn),0.6,/,/,/,/,/,
O=C1C=C(Nc2ccc(Cl)cc2Cl)CC(c2ccco2)C1 (stereo not drawn),-1.2,12.1,50.6*,-0.6,49.0,53.2*,Full FLuc ctr=62.1*
Cc1cccc(N2CCN(C(=O)c3ccccc3OCc3c(C)noc3C)CC2)c1C,-0.1,-4.4,14.4,-19.7,-15.9,/,
CCCN1C(=S)c2ccccc2C1c1ccccc1 (stereo not drawn),-0.7,4.6,8.7,-3.7,0.3,/,
CC(=O)c1cccc(N=Cc2c(O)c3ccccc3oc2=O)c1,-0.4,1.7,38.0,-9.1,-1.0,/,
CC[C@@]12C(=O)N(c3ccc(OC)cc3)C(=O)N1[C@H](c1ccc(Cl)cc1)[C@@H]1C(=O)N(C3CCCCC3)C(=O)[C@@H]12,-0.1,-5.6,50.0,4.4,5.7,48.1*,Full FLuc ctr=48.9*
CN1CCN(Cc2c(C(=O)N/N=C/c3cccc(Br)c3)nnn2-c2nonc2N)CC1,0.5,12.2,83.8*,7.8,-7.1,5.6,
Cc1nc2c3ccccc3n(Cc3ccccc3F)c2s1,8.8,57.1,4.4,-16.2,27.9,/,
CCc1ccc(-c2cc(C(F)(F)F)n3nc(C(=O)Nc4cnn(Cc5ccc(C)cc5)c4)cc3n2)s1,1.2,4.4,51.1*,76.4*,47.8,12.8,
CCOC(=O)c1c(C)[nH]c(C(=O)N/N=C/c2cccc(OC)c2)c1C,23.3,-15.4,52.6*,-0.5,49.9,39.1,
N#CCCn1nc(-c2ccccc2)cc1Nc1ccccc1NC(=O)C(F)(F)F,9.3,-5.2,3.7,-2.5,0.7,/,
COC(=O)[C@]1(Cc2ccccc2)N[C@H](CN(C)C(=O)Nc2ccc(Cl)cc2)[C@@H]2C(=O)N(C)C(=O)[C@@H]21,-0.6,/,18.8,/,/,/,
CC(C)c1ccccc1NC(=O)Nc1nnc([C@@H]2C[C@H](O)[C@@H](CO)O2)s1,-1.0,/,/,/,/,/,
CCNC(=O)C1(C)CCCN1Cc1c(F)cccc1F (stereo not drawn),0.2,/,/,/,/,/,
O=c1[nH][nH]c2c1[C@H](c1ccc(F)cc1)O[C@H](CCc1ccccc1)C2,-1.3,/,/,/,/,/,
COc1ccc(-c2cc(C(F)(F)F)nc(-n3ccnc3C)n2)cc1,-2.0,0.9,54.8*,-2.6,6.9,36.2,
Cc1ccccc1C(=O)NNC(=S)Nc1cccc(C(F)(F)F)c1,23.5,-0.7,16.2,15.2,6.0,/,
CC(=O)Nc1ccc(N=Cc2c(O)c3ccccc3oc2=O)cc1,-0.1,-0.4,53.2*,-0.4,17.4,33.5,
CCOc1ccc(Nc2ncnc3ccc([N+](=O)[O-])cc23)cc1,0.5,0.9,68.7*,0.3,7.0,71.0*,Full FLuc ctr=53.0*
CCOC(=O)c1c(NC(=O)CSc2nc3ccc(OC)cc3[nH]2)sc2c1CC(C)(C)NC2(C)C,0.3,-0.3,44.2,-2.7,-5.7,/,
COc1ccccc1CCNC(=O)C(=O)NCC1CCCN1S(=O)(=O)c1ccccc1 (stereo not drawn),-1.1,1.0,17.5,5.6,/,/,
O=C1CC(c2cccc(Cl)c2)c2cc3c(cc2N1)CCC3 (stereo not drawn),2.2,10.1,54.2*,/,/,57.5*,Full FLuc ctr=63.5*
